An excerpt weighted towards active compounds, which were near 4.8% of everything screened.
Beta apoptosis: beta cell apoptosis inhibition | protection from apoptosis, % (no concentration beside the values) | INS-1E cytokine-induced death, ATP luminescence, 48 h; percent of positive-control rescue, neutral wells zero | hit rate 0.8% among 300,000;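 active = Every replicate reaches about 75%, or at least half do and their mean reaches it too, limit read from the data; inconclusive = At least half of replicates reach the limit but their mean does not; inactive = Under half of replicates reach the limit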;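 also: higher means more ATP so stronger rescue from cytokine killing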
Calb FLC: C. albicans growth modulation with fluconazole; C. albicans CaCi-2 (fluconazole-resistant clinical isolate) + fluconazole, Alamar Blue growth, 48 h; growth inhibition, % (no concentration beside the values); hit rate 0.57% among 300,000;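 active = growth inhibition above about 58% in most replicates, limit read from the data, passing the limit was not always enough; inconclusive = exactly half the replicates above a set limit; inactive = most replicates below a set limit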;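 also: all wells also contain fluconazole at 8 µg/ml as a sub-toxic cotreatment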
CSC inhib: cancer stem cell inhibition; cancer stem cell-like cells viability, luminescence; inhibition, % at 7.5 µM; hit rate 1.1% among 300,000; AID 2717; in the data active = inhibition above about 75%; inconclusive = no clear call, values can overlap the other calls; tested in HMLE shEcad cells
Mdm2-MdmX inh: human Mdm2/MdmX binding inhibition | O15151+Q00987 | SaOS-2 split-luciferase Mdm2/MdmX complementation, luminescence | inhibition, % at 8 µM | hit rate 3% among 330,000;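 active = inhibition of at least 50% at 8 µM in the primary screen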
MPTP block: permeability transition pore inhibition; isolated mouse mitochondria, Ca2+ swelling absorbance, 30 min; inhibition, % at 10 µM; hit rate 1.4% among 360,000;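 active = inhibition of 50% or more, scaled per plate between neutral and stimulator controls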
Of the large screens only hits and unclear results are named; the others gave an inactive call.

COC(=O)CCCC(=O)N1CCCC(N(C)CCc2ccccc2)C1 (stereo unspecified)	none (no result: Beta apoptosis)
CCC(=O)Nc1cc(-c2cc3ccccc3oc2=O)ccc1OC	none
CC(C)CC(c1nnnn1CC1CCCO1)N1CCN(c2cccc(Cl)c2)CC1 (stereo unspecified)	none
COc1ccc(Cn2nnnc2C(CC(C)C)N2CCN(c3ccccc3)CC2)cc1 (stereo unspecified)	none
COCCNc1nc(NCc2cccc(OC)c2OC)c2sccc2n1	none (no result: Beta apoptosis, Calb FLC, CSC inhib, Mdm2-MdmX inh)
COc1ccc(C(C)=O)cc1Cn1c(C)c(C(=O)NC2CC2)sc1=O	none (no result: Beta apoptosis, Calb FLC, CSC inhib, Mdm2-MdmX inh)
Cc1ccc2c(c1)S/C(=C/c1ccc[n+](CCO)c1)N2C	Beta apoptosis 99, Calb FLC inconclusive
CC(C)c1ccc(C(=O)N2CCCCC2c2cc(C(=O)Nc3ccncc3)no2)cc1 (stereo unspecified)	none (no result: Beta apoptosis, Calb FLC, CSC inhib, Mdm2-MdmX inh)
Cc1ccc(C(=O)NC2CC3CCCC(C2)N3C(=S)NCc2ccco2)cc1 (stereo unspecified)	none
NC(=O)NC(=O)COC(=O)CC12CC3CC(CC(C3)C1)C2	none
CCCc1nc2ccccc2c(C(=O)OCC(=O)Nc2ccc(S(=O)(=O)N3CCOCC3)cc2)c1CC	CSC inhib 90.7
OCCCCc1nccc2c1[nH]c1ccccc12	none
CCCCn1c(SCC(=O)Nc2cccc(OC)c2)nc2ccc(N3CCOCC3)cc2c1=O	Calb FLC 96
O=C(Nc1ccccc1Cl)c1ccc([N+](=O)[O-])o1	Calb FLC 100.3
O=C(CN1C(=O)COc2ccccc21)NCCCN1CCc2ccccc2C1	Calb FLC 101
COC(=O)c1c(C)cc(O)cc1O	none
O=C(NNc1ccc(Cl)cc1)c1c(F)cccc1Cl	Calb FLC 83
O=c1nccc(N/N=C/c2ccccc2O)[nH]1	Beta apoptosis 125
Cn1c(SCC(=O)NC2CCCCC2)nnc1C(F)(F)F	none (no result: Beta apoptosis, Calb FLC, CSC inhib, Mdm2-MdmX inh)
Cc1ccc(S(=O)(=O)N2CCOCC2)cc1NC(=O)CNc1ccccc1N1CCCC1=O	none (no result: Beta apoptosis, Calb FLC, CSC inhib)
C=CCN(CC=C)Cc1c(O)ccc2c(=O)c(-c3ccccc3)coc12	Calb FLC 94.0
O=C(Nc1cccc(NC(=O)c2ccc([N+](=O)[O-])o2)c1)c1ccco1	CSC inhib 86.7
COc1ccc(NC(=O)C(Cl)=C(Cl)Cl)cn1	none (no result: Beta apoptosis, CSC inhib)
Cc1nc2scc(-c3ccccc3)c2c(=O)o1	none
COc1ccc(NC(=O)C(CCSC)NC(N)=O)cc1Cl (stereo unspecified)	none
O=C(c1ccc(Cl)cc1)c1c[nH]c(C(=O)NNc2ccccc2)c1	Calb FLC inconclusive, CSC inhib 95
Cc1ccc(NNC(=O)c2cc(C(C)(C)C)nn2Cc2ccccc2)cc1	CSC inhib 92.6
COC(=O)C1=CN(c2ccc(F)cc2)C(N)=C(C#N)C1c1cccc(OC)c1OC (stereo unspecified)	none (no result: Beta apoptosis, Calb FLC, CSC inhib, Mdm2-MdmX inh)
O=C(Cc1ccc(Cl)cc1)NNC(=S)NC(=O)c1cccs1	Calb FLC 109
C/C(=N/Nc1ccc(C)cc1)C1(C)N(O)C(C)(C)C(c2ccco2)=[N+]1[O-] (stereo unspecified)	Calb FLC 111.9
CC(=O)c1c(C)[nH]c(C(=O)Nc2ccc(C)c(C)c2)c1C	Calb FLC 95.7
O=C(COc1ncnc2ccccc12)Nc1ccc(Cl)c([N+](=O)[O-])c1	none
C=C(C)CSc1nc2sc3c(c2c(=O)n1-c1ccccc1)CCN(C)C3	none
Cn1cc([N+](=O)[O-])c(C(=O)Nc2cc(Oc3ccccc3)cc([N+](=O)[O-])c2)n1	CSC inhib 95.7 (no result: Mdm2-MdmX inh)
CC(C)(C)NC(=O)C(c1ccc(-c2ccccc2)cc1)N(C[C@H]1CC[C@@H]([C@@H]2CC[C@H](CO)O2)O1)C(=O)c1ccc2ccccc2c1 (stereo partly specified)	none (no result: Beta apoptosis, Calb FLC, CSC inhib)
Cc1cc(NC(=O)COC(=O)[C@@H](NS(=O)(=O)c2ccc(Br)cc2)C(C)C)no1	Calb FLC 111.1
Cc1ccc(Cn2c(=N)n(CC(=O)c3ccccc3)c3ccccc32)cc1	Beta apoptosis 98.2
CC(C)(C)NCCOCCOc1ccc(Cl)cc1C(C)(C)C	none
Cc1ccc(-c2nnc(Nc3ccccc3)c3ccccc23)cc1S(=O)(=O)NCC1CCCO1 (stereo unspecified)	Calb FLC 61
Cc1ccccc1NS(=O)(=O)c1cc(OCC(N)=O)c(C)cc1Cl	Calb FLC 118
S=c1nc[nH]c2c1cnn2Cc1ccccc1	Calb FLC 93.9
CC(C)c1cccc(C(C)C)c1OC(=O)[C@H]1OC(C(C)(C)C)=C[C@@H]1c1ccccc1	Beta apoptosis 111 (no result: Calb FLC)
CC(C)(C)c1ccc(C(=O)CC(Sc2ccc(Cl)cc2)C(=O)O)cc1 (stereo unspecified)	CSC inhib 79.5
C/C(=N\N1C(=O)CSC1=S)c1ccc(Br)cc1	Calb FLC 73
Cc1cccc(OCC(=O)Nc2ccc(C(=O)Nc3ccccc3C(=O)O)cc2)c1	none (no result: Beta apoptosis, Calb FLC, CSC inhib, Mdm2-MdmX inh)
CCCCOc1ccc(CSC(CC(=O)O)C(=O)O)cc1 (stereo unspecified)	none
CCOc1cc(OCC)cc(C(=O)N2CCC[C@H]2C(=O)N2CCC[C@H]2C(=O)NCc2ccccn2)c1	none (no result: Beta apoptosis, Calb FLC, CSC inhib, Mdm2-MdmX inh)
CN(C(=O)CSc1nnc(-c2ccco2)o1)C1CCCCC1	Calb FLC 95
CCc1cc2cccc(C)c2nc1SCC(=O)c1ccc(NC(C)=O)cc1	CSC inhib 121
COc1cc(/C=N/N(c2ccccc2)c2ccccc2)ccc1O	CSC inhib 99
CN(C)c1nc(N/N=C/c2ccccc2O)nc(Nc2ccc(F)cc2)n1	Beta apoptosis 106, Calb FLC inconclusive
Cc1ccc(Sc2ncnc3onc(C)c23)cc1	none
CNc1ccc(-c2cccc([N+](=O)[O-])c2)cn1	none (no result: Beta apoptosis, Calb FLC, CSC inhib, Mdm2-MdmX inh)
O=C(/C=C/c1ccccc1)NNc1ccc(Cl)cc1	Calb FLC 97, CSC inhib 96
Cc1ccc(C(c2nnnn2C(C)(C)C)N(Cc2ccco2)Cc2cccs2)cc1 (stereo unspecified)	none
O=C(NNc1ccc([N+](=O)[O-])cc1)Nc1ccccc1	none
CCOC(=O)c1sc(=NC(=O)c2ccco2)n(C)c1C	Calb FLC 105.5
CCNC(=S)N/N=C/c1cn(Cc2ccc(F)cc2)c2ccccc12	CSC inhib 90
Fc1ccc(-c2cc(-c3nnc4n3CCCCC4)c3ccccc3n2)cc1	Beta apoptosis 96.5, Calb FLC inconclusive
CC(C)c1nnc(SCC(=O)NC2CCCC2)n1C	none
O=C(O)c1cccc(NC(=S)NC(NC(=O)c2ccco2)C(Cl)(Cl)Cl)c1 (stereo unspecified)	none
O=C(CCCc1nc2ccccc2s1)Nc1nccs1	none (no result: Beta apoptosis)
COc1cc(CC(=O)N2c3ccccc3N=C(c3ccccc3)C2C(=O)NCc2ccccc2)cc(OC)c1 (stereo unspecified)	none (no result: Beta apoptosis, Calb FLC, CSC inhib, Mdm2-MdmX inh)
S=C(NCCC(c1ccccc1)c1ccccc1)Nc1ccccc1Cl	none
O=C(C(=O)N1CCN(C/C=C/c2ccccc2)CC1)c1ccccc1	none (no result: Beta apoptosis, Calb FLC, CSC inhib, Mdm2-MdmX inh)
Cc1nn(-c2nc3ccccc3[nH]2)c(=O)c2ccccc12	Beta apoptosis 86, CSC inhib 97 (no result: Mdm2-MdmX inh)
Cc1ccnc(NCc2cc(Cl)cc(Cl)c2O)c1	none (no result: Beta apoptosis, Calb FLC, CSC inhib, Mdm2-MdmX inh)

High-throughput results (PubChem)
